Screening results from PubChem.
The list is not random: actives were taken first. Their share in the collection is about 4.6%.
Peg3 prom inh: inhibitors of Peg3 promoter | 360,000 tested, 1.7% active | HeLa PEG-Prom luciferase reporter, luminescence, overnight | inhibition, % at 20 µM | AID 588405;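 active = inhibition of at least 50% at 20 µM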
CF NFkB inh: inhibitors of cystic fibrosis induced NF-kB; KKLEB NF-kB-GFP reporter, PAF-induced, GFP fluorescence overnight; inhibition, % at 5 µM; 360,000 tested, 0.86% active; AID 588850;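 active = at least 50% inhibition at 5 µM, scaled per plate between neutral and stimulator controls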;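 note: PAF is a Pseudomonas aeruginosa culture filtrate used as stimulus; plate controls were PAF-stimulated DMSO wells for no effect and unstimulated DMSO wells for full effect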
KKLEB cytotox: reduces viability of KKLEB cystic fibrosis airway cells; KKLEB CF airway cells viability, ATPlite luminescence, overnight; hits give low values; cells stimulated with P. aeruginosa culture filtrate; activity change (cytotoxicity), % at 5 µM; 360,000 tested, 0.36% active; AID 602141;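 active = corrected activity change at or below -50% at 5 µM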
ABHD5-PLIN5 inh: blocks binding of human ABHD5 to perilipin-5. AID 602281. 360,000 tested, 0.78% active. Q00G26+Q8WTS1. inhibition, % at 4 µM. Split G. princeps luciferase complementation, luminescence, 4 h;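 active = inhibition above the mean inhibition across every tested compound plus 3 SD, cut at about 22% in these data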;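 note: 0% = DMSO only wells and the 100% control is not disclosed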
Target sequence (Q00G26 whole entry, looked up): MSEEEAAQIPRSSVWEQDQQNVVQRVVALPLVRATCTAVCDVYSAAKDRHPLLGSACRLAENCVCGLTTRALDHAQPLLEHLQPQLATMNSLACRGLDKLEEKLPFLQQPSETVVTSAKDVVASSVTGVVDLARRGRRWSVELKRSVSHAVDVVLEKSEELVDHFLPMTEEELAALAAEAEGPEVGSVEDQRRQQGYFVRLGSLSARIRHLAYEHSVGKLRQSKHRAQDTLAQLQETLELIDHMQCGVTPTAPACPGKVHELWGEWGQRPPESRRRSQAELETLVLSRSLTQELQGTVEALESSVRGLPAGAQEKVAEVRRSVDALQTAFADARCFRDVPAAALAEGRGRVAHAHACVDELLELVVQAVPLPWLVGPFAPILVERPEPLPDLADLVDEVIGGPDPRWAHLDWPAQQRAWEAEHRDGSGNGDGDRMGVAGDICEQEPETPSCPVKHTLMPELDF
Target sequence (Q8WTS1 whole entry, looked up): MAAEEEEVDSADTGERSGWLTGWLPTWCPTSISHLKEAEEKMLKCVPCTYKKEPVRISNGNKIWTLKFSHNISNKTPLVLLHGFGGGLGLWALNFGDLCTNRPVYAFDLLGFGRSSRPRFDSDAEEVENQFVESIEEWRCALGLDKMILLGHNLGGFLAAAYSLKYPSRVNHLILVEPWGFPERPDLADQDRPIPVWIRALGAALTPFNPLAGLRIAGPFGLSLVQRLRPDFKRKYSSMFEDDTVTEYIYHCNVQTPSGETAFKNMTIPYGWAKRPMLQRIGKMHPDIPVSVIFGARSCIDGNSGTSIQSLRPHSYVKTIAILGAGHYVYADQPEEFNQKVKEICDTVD
Mdm2-MdmX inh: human Mdm2/MdmX binding inhibition; inhibition, % at 8 µM; SaOS-2 split-luciferase Mdm2/MdmX complementation, luminescence; 330,000 tested, 3% active; O15151+Q00987;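 active = inhibition of at least 50% at 8 µM in the primary screen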
HIF-2a inh: inhibitors of HIF-2a. 786-0 RCC cells HIF-2a reporter, luciferase luminescence, overnight. inhibition, % at 18.8 µM. 360,000 tested, 0.72% active. AID 624352;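 active = inhibition of the luminescence signal of 40% or more relative to plate controls, in a single-dose primary screen at 18.75 µM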
Starred values were filed as active, the others as inactive.

What do the screens show for `O=C1CNC(=O)c2cc(Cl)ccc2N1`?
Peg3 prom inh: 10.9; CF NFkB inh: 1.5; KKLEB cytotox: -3.6; ABHD5-PLIN5 inh: 0.6; HIF-2a inh: 8.4

Results for Cc1nnn(-c2nonc2N)c1C(=O)N/N=C/c1cccc2ccccc12 ?
Peg3 prom inh: 52.2*; CF NFkB inh: 4.2; KKLEB cytotox: -4.9; ABHD5-PLIN5 inh: 0.3; Mdm2-MdmX inh: 19.0; HIF-2a inh: 4.2

Results for Cc1nc(N2N=C(c3ccc(Cl)cc3)CC2c2ccco2)sc1C(=O)N(C)C (stereo not drawn) ?
Peg3 prom inh: -187.0; CF NFkB inh: 17.8; KKLEB cytotox: -1.6; ABHD5-PLIN5 inh: 22.4*; Mdm2-MdmX inh: -17.5; HIF-2a inh: -295.0

Results for Cc1cc(C)c(NC(=O)CNC(=O)c2ccc3ncsc3c2)c(C)c1 ?
Peg3 prom inh: -8.0; CF NFkB inh: -10.3; KKLEB cytotox: 5.8; ABHD5-PLIN5 inh: -13.9; Mdm2-MdmX inh: -18.1; HIF-2a inh: 4.3

Results for COc1ccc(-c2nn(-c3ccccc3)cc2CO)cc1 ?
Peg3 prom inh: -150.1; CF NFkB inh: 10.2; KKLEB cytotox: -4.2; ABHD5-PLIN5 inh: 7.5; Mdm2-MdmX inh: 16.8; HIF-2a inh: -140.8

What do the screens show for `CC(C)(C)OC(=O)C[C@@H]1C/C=C\C[C@H](CC(=O)N[C@H](CO)Cc2ccccc2)C(=O)N2CCC[C@H]2COC1=O`?
Peg3 prom inh: -10.3; CF NFkB inh: -2.1; KKLEB cytotox: 2.8; ABHD5-PLIN5 inh: -0.8; Mdm2-MdmX inh: -4.1; HIF-2a inh: -4.9

What do the screens show for `N#C/C(=C(/O)COC(=O)CSc1ccc(Cl)cc1)c1nc2ccccc2[nH]1`?
Peg3 prom inh: 75.2*; CF NFkB inh: 2.9; KKLEB cytotox: -2.6; ABHD5-PLIN5 inh: -2.6; Mdm2-MdmX inh: 9.3; HIF-2a inh: 6.7

How did COc1cc(OC)cc(-c2c(-c3cccs3)c3cc(-c4ccc(OC)c(OC)c4)ccc3n2C)c1 do in these assays?
Peg3 prom inh: 3.3; CF NFkB inh: 8.2; KKLEB cytotox: -10.0; ABHD5-PLIN5 inh: -7.0; Mdm2-MdmX inh: 26.8; HIF-2a inh: 20.8

Results for COc1ccc(C[C@@H]2CN3C(=NC[C@@H]3Cc3ccc(O)cc3)N2C[C@H](C)NC(=O)CCC2CCCCC2)cc1 ?
Peg3 prom inh: 68.0*; CF NFkB inh: -0.2; KKLEB cytotox: -18.7; ABHD5-PLIN5 inh: 12.1; Mdm2-MdmX inh: 25.1; HIF-2a inh: -14.9

Results for CN(Cc1c(C(=O)N/N=C/c2ccccc2O)nnn1-c1nonc1N)C1CCCCC1 ?
Peg3 prom inh: 58.9*; CF NFkB inh: 12.3; KKLEB cytotox: -9.2; ABHD5-PLIN5 inh: -0.9; HIF-2a inh: 7.7

How did CC(C)Cn1c(N)c(C(=O)COC(=O)Cc2cccc(C(F)(F)F)c2)c(=O)n(C)c1=O do in these assays?
Peg3 prom inh: -7.1; CF NFkB inh: 9.2; KKLEB cytotox: -3.6; ABHD5-PLIN5 inh: -4.5; Mdm2-MdmX inh: 11.1; HIF-2a inh: 8.7

How did Cc1cccc(-c2ccc3[nH]c4c(c3c2)CCN2C[C@@H]([C@H](C)O)[C@@H](N(C)C(=O)Nc3ccc(F)cc3)C[C@@H]42)c1 do in these assays?
Peg3 prom inh: 100.4*; CF NFkB inh: 28.3; KKLEB cytotox: -11.6; ABHD5-PLIN5 inh: 1.9; HIF-2a inh: 1.6

What do the screens show for `O=C(NCc1ccco1)c1ccc(-c2ccc3nccn3c2)cc1`?
Peg3 prom inh: 6.0; CF NFkB inh: 28.3; KKLEB cytotox: -11.5; ABHD5-PLIN5 inh: 22.2*; HIF-2a inh: -25.4

Results for COc1ccc(CNC(=O)C[C@H]2C[C@H](C(=O)N3CCCCC3)[C@@]3(CCc4ccccc4)c4[nH]c5cc(-c6ccco6)ccc5c4CCN3C2=O)cc1OC ?
Peg3 prom inh: 7.5; CF NFkB inh: 8.6; KKLEB cytotox: -6.1; ABHD5-PLIN5 inh: 45.5*; Mdm2-MdmX inh: 26.9; HIF-2a inh: 8.8

Results for COc1ccc(C(=O)NN(C)c2nc(C(F)(F)F)nc3ccccc23)cc1 ?
Peg3 prom inh: 2.2; CF NFkB inh: 74.6*; KKLEB cytotox: -8.1; ABHD5-PLIN5 inh: -6.2; HIF-2a inh: 36.0

Results for CCC/C(C)=N/NC(=O)c1ccccc1O ?
Peg3 prom inh: 11.1; CF NFkB inh: 5.1; KKLEB cytotox: -2.3; ABHD5-PLIN5 inh: 0.3; Mdm2-MdmX inh: 14.4; HIF-2a inh: -0.8

What do the screens show for `N#C/C(=C(/O)COc1ccc(Cl)cc1)c1nc2ccccc2s1`?
Peg3 prom inh: -8.2; CF NFkB inh: 50.4*; KKLEB cytotox: -34.4; ABHD5-PLIN5 inh: 3.9; Mdm2-MdmX inh: 29.6; HIF-2a inh: -63.6

Results for NS(=O)(=O)c1ccc(CCNC(=O)COC(=O)/C=C/c2cc(Br)ccc2F)cc1 ?
Peg3 prom inh: 6.2; CF NFkB inh: 13.6; KKLEB cytotox: -1.9; ABHD5-PLIN5 inh: -5.1; Mdm2-MdmX inh: 30.1; HIF-2a inh: 6.3

Results for COc1cccc(NC(=O)c2cc(-c3ccncc3)nc3c(C)cc(C)cc23)c1 ?
Peg3 prom inh: 0.6; CF NFkB inh: 2.8; KKLEB cytotox: 5.0; ABHD5-PLIN5 inh: 2.9; Mdm2-MdmX inh: 22.3; HIF-2a inh: -9.6

Results for COc1ccccc1CNc1nc(NC(C)C)nc2cc(-c3ccccc3)sc12 ?
Peg3 prom inh: 75.4*; CF NFkB inh: 12.8; KKLEB cytotox: 4.3; ABHD5-PLIN5 inh: 8.3; HIF-2a inh: -17.9

What do the screens show for `CC1=Nc2ccccc2/C1=C/c1sc(=S)n(-c2cccc(C(=O)O)c2)c1O`?
Peg3 prom inh: -21.1; CF NFkB inh: -23.9; KKLEB cytotox: -9.2; ABHD5-PLIN5 inh: 12.7; HIF-2a inh: 41.0*

Results for CCOC(=O)c1ccc(N=Nc2c(C)c(C#N)c(O)[nH]c2=O)cc1 ?
Peg3 prom inh: -91.6; CF NFkB inh: 65.4*; KKLEB cytotox: -19.6; ABHD5-PLIN5 inh: -2.8; Mdm2-MdmX inh: -10.5; HIF-2a inh: -138.7

How did Oc1ccc2ccccc2c1C=NNc1ccccn1 do in these assays?
Peg3 prom inh: -79.4; CF NFkB inh: 77.2*; KKLEB cytotox: -81.0*; ABHD5-PLIN5 inh: 1.7; HIF-2a inh: -160.4

Results for COC(=O)c1ccc(NC(=O)C(=O)c2c[nH]c3ccccc23)cc1 ?
Peg3 prom inh: -133.9; CF NFkB inh: 0.4; KKLEB cytotox: -4.3; ABHD5-PLIN5 inh: -4.1; Mdm2-MdmX inh: -9.7; HIF-2a inh: -178.9

How did NC(=S)NN=C1CSSC1 do in these assays?
Peg3 prom inh: 44.3; CF NFkB inh: 70.3*; KKLEB cytotox: 2.9; ABHD5-PLIN5 inh: -17.9; HIF-2a inh: -1.5

Results for C[C@H](CO)N1C[C@H](C)[C@@H](CN(C)C(=O)C2CC2)OCc2cnnn2CCCC1=O ?
Peg3 prom inh: -9.4; CF NFkB inh: -0.5; KKLEB cytotox: -0.6; ABHD5-PLIN5 inh: 0.3; HIF-2a inh: 11.0

What do the screens show for `COc1ccc(C(C(=O)NC(C)(C)C)n2c(-c3ccc(=O)[nH]c3)nc3ccccc32)cc1` (stereo not drawn)?
ABHD5-PLIN5 inh: 4.6; HIF-2a inh: -150.5

How did Cc1ccc(C23CC4CC(CC(CN)(C4)C2)C3)cc1 do in these assays?
Peg3 prom inh: 103.0*; CF NFkB inh: 11.5; KKLEB cytotox: -12.6; ABHD5-PLIN5 inh: 6.2; HIF-2a inh: 10.1
